High-throughput results deposited in PubChem by National Center for Advancing Translational Sciences (NCATS).
p53 reactivation: qHTS assay for re-activators of p53 using a Luc reporter | H1299 p53-A138V BP100-luciferase reporter, luminescence, 24 h | Potency, µM (titrated, usually from 92.2 µM), usual class: activators | 320,000 tested, 0.063% active; further: nearly all actives have a fitted effect of over 45% in size
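p53-null H1299 cells stably carrying temperature-sensitive p53-A138V and a BP100-luciferase reporter were pinned with compounds (4-point, 1:5 series) and held 24 hrs at 37 deg C. Luminescence was read 10 min after detection reagent.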
FLuc modulator: qHTS profiling assay for firefly luciferase inhibitor/activator using purifed enzyme and Km concentrations of substrates (counterscreen for miR-21 project). Luciferin 4-monooxygenase (Photinus pyralis), P08659. purified FLuc, Km substrates, luminescence inhibition. Potency, µM (doses to about 57.5 µM), hits mostly inhibitors. 360,000 tested, 6.9% active; further: nearly all actives have a fitted effect of over 55% in size
Target sequence (P08659 whole entry, looked up): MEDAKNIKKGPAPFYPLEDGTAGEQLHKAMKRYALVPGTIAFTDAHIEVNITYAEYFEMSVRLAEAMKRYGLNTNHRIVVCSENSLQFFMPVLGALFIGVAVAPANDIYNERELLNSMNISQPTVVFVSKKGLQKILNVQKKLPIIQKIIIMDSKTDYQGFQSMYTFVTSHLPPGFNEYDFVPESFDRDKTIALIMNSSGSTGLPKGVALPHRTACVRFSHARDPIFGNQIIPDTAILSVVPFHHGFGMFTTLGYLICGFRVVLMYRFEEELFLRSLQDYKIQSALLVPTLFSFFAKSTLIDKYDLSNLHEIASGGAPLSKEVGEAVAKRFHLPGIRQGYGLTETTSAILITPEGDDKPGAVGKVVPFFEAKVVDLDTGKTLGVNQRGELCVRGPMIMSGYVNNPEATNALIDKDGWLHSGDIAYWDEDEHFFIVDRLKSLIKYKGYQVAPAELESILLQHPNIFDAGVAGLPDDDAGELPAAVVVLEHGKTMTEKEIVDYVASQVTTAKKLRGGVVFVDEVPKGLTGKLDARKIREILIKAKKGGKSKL
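Purified P. pyralis luciferase, 10 nM final, with Km-level 10 uM D-luciferin and 10 uM ATP in 50 mM Tris acetate pH 7.5, 10 mM Mg acetate, 0.01% Tween-20, 0.05% BSA; 6-point qHTS titration about 60 µM downward; luminescence read.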
ELG1 genotoxic: qHTS screen for small molecules that induce genotoxicity in human embryonic kidney (HEK293T) cells expressing luciferase-tagged ELG1; HEK293T ELG1-luciferase reporter, luminescence, 16 h; Potency, µM (highest dose often 46 µM), most hits filed as activators; 330,000 tested, 1.3% active; further: nearly all actives have a fitted effect of over 60% in size
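Step 1: seed 2,000 HEK293T ELG1-luciferase cells per well. Step 2: add compound or DMSO, incubate 16 hr at 37 °C. Step 3: ONE-Glo, 30 min at room temperature, read luminescence.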
Rab9 prom act: qHTS Assay for Rab9 Promoter Activators. Huh7 Rab9 promoter-luciferase reporter, luminescence, 24 h. Potency, µM (doses to about 9.22 µM), most hits filed as activators. 320,000 tested, 2.8% active; further: nearly all actives have a fitted effect of over 60% in size
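Stable Rab9-luc Huh7, 1500 cells/well, 2 h settle; cmpd in DMSO, 24 h, 37 °C/5% CO2; luciferase reagent 10 min RT; luminescence.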
SMN2 splice up: qHTS Assay for Enhancers of SMN2 Splice Variant Expression | HEK293 SMN2-luciferase splicing reporter, luminescence, 30-36 h | Potency, µM (series often up to 46.1 µM), actives largely listed as activators | 210,000 tested, 2.8% active; further: nearly all actives have a fitted effect of over 55% in size
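qHTS luciferase splicing reporter: luminescence rises when SMN2 exon 7 is included in transfected HEK293 cells. Compound exposure lasted 30-36 h at 37C, with 4.5 mM final sodium butyrate as control, followed by a ONE-Glo read.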
NPC1 promoter act: qHTS Assay for NPC1 Promoter Activators. Potency, µM (titrated, usually from 9.22 µM), actives largely listed as activators. AID 485313, 2010. Huh7 NPC1 promoter luciferase reporter, 24 h. 320,000 tested, 2.4% active; further: nearly all actives have a fitted effect of over 60% in size
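Stable NPC1-promoter luciferase Huh7 line; cpd (DMSO) 24 h, 37 °C, 5% CO2; Amplite luciferase reagent 10 min RT; luminescence readout. qHTS format.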
Large screens that a line does not name were inactive. Compounds with a hit are over-represented: about 7.4% of the library has one in this group of screens. The call rests on the fitted dose curve; in most records, active means well fitted curve in the direction sought with a large enough effect; inconclusive means small, poorly fitted or top-dose-only effect, or another doubt; inactive means no such curve, though single readings can be large; an effect the other way counts as inactive or inconclusive.

COCCN(C(=O)CSc1nnc(Nc2ccc(C)cc2)s1)c1c(N)n(CC(C)C)c(=O)[nH]c1=O	FLuc modulator 10.7µM
CC(NC(=O)c1cccc(S(=O)(=O)N2CCc3ccccc32)c1)c1ccco1 (stereo not given)	none (no result: SMN2 splice up)
COc1ccc(S(=O)(=O)NCC(c2cccs2)S(=O)(=O)c2ccccc2)cc1OC (stereo not given)	none (no result: p53 reactivation, ELG1 genotoxic, Rab9 prom act, SMN2 splice up, NPC1 promoter act)
COc1ccc(/C=C2\CCn3c2nc2cc(C(=O)O)ccc2c3=O)cc1OC	none (no result: SMN2 splice up)
COc1cccc2sc3ccc(C#Cc4ccc(N)cc4)cc3c(=O)c12	FLuc modulator 4.78µM, ELG1 genotoxic inconclusive, Rab9 prom act 2.51µM, NPC1 promoter act 3.55µM (no result: SMN2 splice up)
Cc1ccc2nc(-c3ccc(SCC(=O)Nc4nnc(C)s4)nc3)[nH]c2c1	FLuc modulator 0.6µM, ELG1 genotoxic inconclusive, Rab9 prom act 2.8µM, SMN2 splice up 14µM, NPC1 promoter act 2.5µM
CNC(=O)Nc1cccc2cccnc12	none (no result: SMN2 splice up)
CC(C)OC(=O)c1ccc(COC(=O)c2cccc(-c3nnc(-c4ccccc4)o3)c2)cc1	p53 reactivation inconclusive, FLuc modulator inconclusive, ELG1 genotoxic inconclusive, Rab9 prom act 2.5µM, SMN2 splice up 5µM, NPC1 promoter act 2.2µM
O=[N+]([O-])c1ccc(/C=N/NC2=NS(=O)(=O)c3ccccc32)cc1	FLuc modulator 15.1µM
C[C@@]12CC(=O)[C@@H]3[C@@H](CCC4=CC(=O)CC[C@]43C)[C@@H]1CC=C2CC(=O)O	none (no result: p53 reactivation, FLuc modulator, ELG1 genotoxic, Rab9 prom act, NPC1 promoter act)
CCc1nnc(NC(=O)CSc2ccc(-c3nc4ccccc4[nH]3)cn2)s1	FLuc modulator inconclusive, ELG1 genotoxic inconclusive, Rab9 prom act 2.5µM, SMN2 splice up inconclusive, NPC1 promoter act inconclusive
COCCn1c(C(F)(F)F)ccc(NC(=O)c2ccccc2)c1=O	p53 reactivation inconclusive, FLuc modulator 7.6µM, ELG1 genotoxic 7.3µM, Rab9 prom act 1.3µM, NPC1 promoter act 1.4µM (no result: SMN2 splice up)
C[n+]1cc[nH]c1SCC(=O)c1ccccc1	p53 reactivation inconclusive, FLuc modulator 24µM, ELG1 genotoxic 18µM, Rab9 prom act inconclusive, NPC1 promoter act inconclusive
Cc1ccc(Nc2cccccc2=O)cc1	p53 reactivation inconclusive, FLuc modulator 15µM, ELG1 genotoxic inconclusive, Rab9 prom act 3.5µM, NPC1 promoter act inconclusive (no result: SMN2 splice up)
Cc1ccccc1-c1cc(-n2ccnc2)ncn1	none (no result: p53 reactivation, FLuc modulator, ELG1 genotoxic, Rab9 prom act, NPC1 promoter act)
CCc1c(C)nc2[nH]nc(-c3ccccc3C)n2c1=O	FLuc modulator inconclusive
COc1ccccc1C(=O)Nc1cccc(NC(=O)c2ccccc2OC)n1	FLuc modulator inconclusive (no result: SMN2 splice up)
C=CCSc1cc(C)nc2c(-c3ccccc3)c(C)nn12	FLuc modulator 12µM (no result: SMN2 splice up)
CC(/C=C1\SC(=S)N(CCC(=O)Nc2cccc(C(=O)O)c2)C1=O)=C\c1ccccc1	FLuc modulator 23.9µM (no result: SMN2 splice up)
COc1ccc(CCCc2nnc(SCC(=O)Nc3ccc(C)cc3C)o2)cc1	none (no result: p53 reactivation, ELG1 genotoxic, Rab9 prom act, NPC1 promoter act)
COc1ccc(C2=C(N3CCN(c4cccc(C)c4C)CC3)c3ccccc3C2=O)cc1	none (no result: p53 reactivation, ELG1 genotoxic, Rab9 prom act, NPC1 promoter act)
COc1ccc(NC(=O)c2noc3c2CCC3)cc1	p53 reactivation inconclusive, FLuc modulator 2.69µM, ELG1 genotoxic inconclusive, Rab9 prom act 0.501µM, SMN2 splice up 10µM, NPC1 promoter act 1.41µM
COCCCn1c(SCC(=O)NC2CCCCC2)nc2ccccc2c1=O	none (no result: SMN2 splice up)
O=C(OCC(=O)N1CCCCCC1)c1ccccc1Br	p53 reactivation inconclusive, FLuc modulator 5.4µM, ELG1 genotoxic inconclusive, Rab9 prom act 1.8µM, NPC1 promoter act 2.2µM (no result: SMN2 splice up)
O=C(Cn1c(=O)n(Cc2ccco2)c(=O)c2sc3ccccc3c21)Nc1ccccc1C(F)(F)F	none (no result: p53 reactivation, ELG1 genotoxic, Rab9 prom act, NPC1 promoter act)
CC(=O)Nc1cc(NC(C)=O)cc(-c2nc3ccccc3[nH]2)c1	none
O=C(Nc1cccc(-c2cnc3ccccc3n2)c1)c1cccc(NC(=O)c2ccco2)c1	FLuc modulator 11µM, SMN2 splice up inconclusive
N=c1oc2c3c4c(cc2cc1C(=O)Nc1ccccc1)CCCN4CCC3	p53 reactivation inconclusive, FLuc modulator 1.9µM, ELG1 genotoxic inconclusive, Rab9 prom act inconclusive, SMN2 splice up 10µM, NPC1 promoter act inconclusive
Nc1nonc1-n1nnc(C(=O)N/N=C/c2ccccc2Br)c1CN1CCCC1	none (no result: SMN2 splice up)
N#CC1(NC(=O)COC(=O)c2nccnc2N)CCCCC1	none (no result: SMN2 splice up)
O=C(Nc1ccc2c(c1)OCCO2)c1cc2sccc2n1Cc1ccccc1	FLuc modulator 21µM, Rab9 prom act inconclusive
COc1ccc(-c2cn(CCCOCc3ccccc3)nn2)cc1	none (no result: p53 reactivation, SMN2 splice up)
O=C(COc1ccc(Cl)cc1)Nc1ccc(Cl)cn1	p53 reactivation inconclusive, FLuc modulator 12µM, ELG1 genotoxic inconclusive, Rab9 prom act inconclusive, NPC1 promoter act inconclusive (no result: SMN2 splice up)
Cc1cccc(NC(=O)COc2ccc(Br)cc2)n1	FLuc modulator 23.9µM
COCCCNC(=S)NNC(=O)c1ccc2c(c1)OCO2	none
CCOCCCNC(=O)c1ccc2c(c1)OCO2	p53 reactivation inconclusive, FLuc modulator inconclusive, Rab9 prom act inconclusive, SMN2 splice up 14µM
CCN(CC)c1ccc(C=Nc2ccc(C)cc2)c(O)c1	FLuc modulator 11µM
CCc1ccc(OC(=O)c2ccn(CC)n2)cc1	p53 reactivation inconclusive, FLuc modulator 15.1µM
COC(=O)c1c(-c2ccccc2OC)sc2ccccc12	none (no result: SMN2 splice up)
